Measurements as given in PubChem BioAssay AID1347076 (National Center for Advancing Translational Sciences (NCATS), 2019).
Where “and” joins values, the source holds several entries; their conditions need not be identical. Equal values may be shown once. Among all 400,000 compounds or so, about 13,000 (3.2%) were called active. Entries that show only a call come without a potency. Not shown: some 18% with an inconclusive outcome. The call rests on the fitted dose curve; in most records, active means well fitted cell-killing curve with a large enough effect; inconclusive means small, poorly fitted or top-dose-only effect, or effect the other way; inactive means flat fitted curve, though single readings scatter. This excerpt belongs to a sample that is enriched for actives.

experiment: qHTS assay for MDR1-selective chemotherapeutics: Primary screen using the drug-selected MDR subline cells KB-V1; conditions: KB-V1 MDR cells viability, CellTiter-Glo, 72 h; series mostly up to 46.1 µM; further: nearly all actives have a fitted effect of over 60% in size
Outline: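 Drug-selected KB-V1 cells, grown in DMEM lacking phenol red with 10% FBS, receive compound titrations; after three days at 37 degrees C, surviving cell ATP is quantified by CellTiter-Glo luminescence and responses normalized and curve-fitted.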
Potency means the concentration at half of the fitted maximal effect.

Row | SMILES | Potency
1 | COc1cccc(/C=C/C(=O)Nc2ccc3c(c2)OCCO3)c1 | inactive
2 | COc1cc(OC)c(S(=O)(=O)Nc2ccccc2C(=O)O)cc1S(=O)(=O)Nc1ccccc1C(=O)O | inactive
3 | O=C(CSc1nc(C2CC2)nc2ccccc12)Nc1cccc(O)c1 | inactive
4 | Cc1cccc(Nc2ccccc2C(=O)NCc2ccco2)c1C | 18.4 µM (active)
5 | Clc1ccccc1CSc1nncn2c1cc1occc12 | inactive
6 | Cc1ccc(C(NC(=O)C2CCN(CCOc3ccc(Cl)cc3Cl)CC2)c2ccccn2)cc1 (centres undefined) | inactive
7 | O=C(NC1CCN(Cc2ccccc2)CC1)c1cc(Br)c(Br)[nH]1 | inactive
8 | CN(C)C1=C2C=CC=CC2/C(=C2/C=Cc3ccccc32)C=C1 (centres undefined) | inactive
9 | CCCCN(CCCNC(=O)c1cc(Nc2ccccc2OC)nc2ccccc12)c1ccccc1 | inactive
10 | O=c1c2ccccc2nc2n1C(CSCc1cccc(C(F)(F)F)c1)CS2 (centres undefined) | 2.59 µM (active)
11 | Cc1ccc(-n2ncc3c(N4CCC(C(N)=O)CC4)ncnc32)cc1 | inactive
12 | O=C(NCCc1ccc(Cl)cc1)c1cccc(N2CCCC2=O)c1 | inactive
13 | COC(=O)c1ccc2nc(-c3ccc(C)cc3)c(Cc3ccc(OC)cc3C)n2c1 | inactive
14 | CCc1ccc(NC(=O)Cn2nc(C)c([N+](=O)[O-])c2C)cc1 | inactive
15 | COc1ccc(OCCCn2c(C)nc3cc(C)c(C)cc32)cc1 | inactive
16 | O=C(CNCc1cccs1)Nc1cc(S(=O)(=O)N2CCCC2)ccc1Cl | inactive
17 | CCCCC(=O)N/N=C(\C)CC(=O)Nc1cc(Cl)ccc1OC | inactive
18 | O=C(COc1ccccc1F)Nc1nc(-c2ccccn2)cs1 | 4.61 µM (active)
19 | Cc1cccc(C(=O)OCC(=O)Nc2ccc(F)cc2)c1 | inactive
20 | COc1ccc(CNC(=O)CCn2cccc2)cc1 | inactive
21 | Cc1cc(C(=O)CSc2nc(N)cc(=O)[nH]2)c(C)n1CCc1ccc(Cl)cc1 | inactive
22 | Cc1ccc(C)c(N2CCN(S(=O)(=O)c3ccc4c(c3)oc(=O)n4C)CC2)c1 | 14.6 µM (active)
23 | Cc1ccc(CCNC(=O)CN2C(=O)CSc3ccc(S(=O)(=O)N4CCOCC4)cc32)cc1 | inactive
24 | COc1ccc(C(O)c2nc(-c3ccc4c(c3)OCO4)cs2)cc1 (centres undefined) | inactive
25 | O=C(C[n+]1ccncc1)c1ccc2c(c1)CCCC2 | inactive

Row | SMILES | Potency
26 | CC(=O)NC1=NN(C(C)=O)C(C)(c2ccc(C)cc2)S1 (centres undefined) | inactive
27 | COc1ccc(-c2nc(CN3CCC(C(=O)NCCN(CC(C)C)CC(C)C)CC3)c(C)o2)cc1OC | inactive
28 | OC(COc1ccccc1)CN1CCN(c2cccc(Cl)c2)CC1 (centres undefined) | inactive
29 | Cn1c(=O)n(C)c2cc(S(=O)(=O)N3CCCc4ccccc43)ccc21 | 8.2 µM (active)
30 | Nc1ccccc1-c1nc2ccncc2[nH]1 | inactive
31 | Cc1c(C(=O)Nc2ccccc2)sc2nc3n(c(=O)c12)CCCCC3 | inactive
32 | Cc1ccc(S(=O)(=O)N2CC[C@H]3[C@@H](C2)C(=O)C[C@@H](c2ccccc2)N3S(=O)(=O)c2ccc(C)cc2)cc1 | inactive
33 | Cc1ccnc(N2CCCC(C(=O)NC3CC3)C2)n1 (centres undefined) | inactive
34 | COc1ccc(Cn2c(C)c(C)c(C#N)c2NC(=O)Nc2ccc(F)cc2)cc1 | inactive
35 | CCOc1ccc(Br)cc1S(=O)(=O)Nc1cccc(S(=O)(=O)N(CC)CC)c1 | inactive
36 | COc1ccc(C(CNC(=O)c2ccc(OCc3cscn3)cc2)N2CCCC2)cc1 (centres undefined) | inactive
37 | Cc1ccc(C)c(NC(=S)NNC(=S)Nc2ccc(C(C)C)cc2)c1 | inactive
38 | N#Cc1cnn2cc(CCN3CCOCC3)c(-c3ccc(F)cc3)nc12 | inactive
39 | CC(=O)c1cccc(-c2cnc3c(NC=O)cc(-c4ccc(N(C)C)cc4)cn23)c1 | 18.4 µM (active)
40 | Cc1cccc(-c2cnc(C(O)c3ccc4ccccc4c3)[nH]2)c1 (centres undefined) | inactive
41 | COc1ccc2c(c1)CCc1c(C(=O)N3CCCC3)noc1-2 | inactive
42 | CC(Sc1nnc2c(n1)C1CCC2(C)C1(C)C)C(=O)Nc1ccccc1 (centres undefined) | 20.6 µM (active)
43 | Cc1ccc(C(=O)Nc2nc(-c3ccccc3)ns2)cc1 | inactive
44 | CC1(C(=O)Nc2ccccc2Br)CCN1C(=O)CC1CC1 (centres undefined) | inactive
45 | O=C(NCC1COc2ccccc2O1)C1(c2ccccc2)CCCC1 (centres undefined) | inactive
46 | CCOc1cc(/C=N/NC(=O)c2c(C)nc3ccc(Cl)cn23)ccc1O | inactive
47 | Cc1ccc(-c2noc(CSc3nnc(-c4cccs4)n3C)n2)cc1 | 13 µM (active)
48 | COc1cc(-c2c(-c3ccc4c(c3)OCO4)noc2C)ccc1F | 5.8 µM (active)
49 | CCN(CC)c1ccc(/C=C/c2c(C)cnc3ccc(C)cc23)cc1 | inactive
50 | CC(Oc1ccc(Br)cc1)C(=O)NC1CCCCCC1 (centres undefined) | inactive

Row | SMILES | Potency
51 | COc1ccc(OC)c(NC(=O)CSC2=Nc3ccccc3C3=NC(CC(=O)NCCc4ccccc4)C(=O)N23)c1 (centres undefined) | inactive
52 | CS(=O)(=O)/C(C#N)=C/c1cccn1S(=O)(=O)c1ccc([N+](=O)[O-])cc1 | inactive
53 | C[C@H](CO)N1C[C@H](C)[C@@H](CN(C)C(=O)c2cnccn2)Oc2ncc(Br)cc2C1=O | inactive
54 | COC(=O)CSc1nc2ccccc2c(=O)n1Cc1ccccc1 | inactive
55 | O=C(COC(=O)c1cccc(Cl)c1Cl)NC1CCCCCC1 | inactive
56 | N#Cc1ccc(C2N=C(c3ccccc3)NO2)cc1 (centres undefined) | 18.4 µM (active)
57 | O=c1[nH]nc(CSCc2ccccc2Cl)[nH]1 | inactive
58 | O=C1CCC(C(=O)OCC(=O)Nc2ccc(OC(F)F)cc2)=NN1 | inactive
59 | CC1(C(=O)NCc2ccc3c(c2)OCO3)CCN1C(=O)Cc1cccs1 (centres undefined) | inactive
60 | CC(C)(O)C#Cc1ccc(CN2CCC(CO)(CCc3ccccc3)CC2)cc1 | inactive
61 | O=C(O)C1=C/C(=C/C=[N+]2c3cc(O)c(O[C@H]4OC(CO)[C@@H](O)[C@@H](O)[C@@H]4O)cc3C[C@@H]2C(=O)[O-])C[C@H](C(=O)O)N1 (some centres undefined) | inactive
62 | CN1CCN(c2oc(-c3ccc(COc4ccc(Cl)cc4)o3)nc2C#N)CC1 | inactive
63 | Cn1c(SCC(=O)OC2CCCCC2)nnc1-c1ccc(S(=O)(=O)N2CCCC2)cc1 | inactive
64 | O=C(CNC(=O)c1cc2c(s1)CCC2)Nc1ccccc1Br | 18.4 µM (active)
65 | CCN(CC)CCn1c(N)c(S(=O)(=O)c2ccccc2)c2nc3ccccc3nc21 | inactive
66 | Cc1ccc(CNC(=O)CCNS(=O)(=O)c2ccc3c(c2)oc(=O)n3C)cc1 | inactive
67 | Cc1cccc2cc(CN(Cc3cccs3)C(=S)NCc3ccco3)c(=O)[nH]c12 | 3.66 µM (active)
68 | NCCCCC(C(=O)O)N(C(=O)OCc1ccccc1)C(=O)OCc1ccccc1 (centres undefined) | inactive
69 | COCCNc1nc(NCc2ccc(NC(C)=O)cc2)c2sccc2n1 | inactive
70 | COC(=O)c1sc2ncccc2c1-n1c(C)ccc1C | inactive
71 | Cc1sc(NC(=O)c2ccc3ncsc3c2)c(C(N)=O)c1C | inactive
72 | CCn1c(NCCc2ccc(OC)c(OC)c2)nc2c1c(=O)n(C)c(=O)n2C | 4.61 µM (active)
73 | Cc1ccc(C=O)cc1Cl | inactive
74 | O=C(Nc1cccc(-c2nnc(-c3ccccc3)o2)c1)C1CCCO1 (centres undefined) | inactive
75 | COCCn1c(SCC(=O)Nc2cc(OC)ccc2OC)nc2c(c1=O)SC(C)C2 (centres undefined) | inactive

Row | SMILES | Potency
76 | CCN(C(=O)Nc1cccc2ccccc12)c1ccccc1 | inactive
77 | CCc1ccc2oc(-c3ccc(C)c(NC(=O)/C=C/c4ccco4)c3)nc2c1 | inactive
78 | CCOC(=O)CSc1nnc(-c2cccc(Br)c2)o1 | inactive
79 | COc1ccc(CCNC(=O)/C(C#N)=C2\N=C(NC(=O)c3cccs3)c3ccccc32)cc1 | 10.3 µM (active)
80 | Brc1nc2ncnc(NCc3ccco3)c2[nH]1 | inactive
81 | COc1ccccc1NC(=O)CN(c1ccccc1OC)S(=O)(=O)c1ccccc1 | inactive
82 | COc1ccc(-c2nnc(SCC(=O)Nc3ccc(C(C)C)cc3)nc2-c2ccc(OC)c(OC)c2)cc1OC | inactive
83 | COc1ccc(C(=O)Nc2ccc(N3CCC(C)CC3)cc2)cc1Br | inactive
84 | CN(c1ccccc1)S(=O)(=O)c1ccc(NC(=O)COc2ccccc2)cc1 | inactive
85 | Cc1nnc(SCC(=O)NCc2ccccc2Cl)c2nn(-c3ccccc3)c(C)c12 | inactive
86 | CCC(C(=O)Nc1cccc(Cl)c1C)n1nc(-c2ccc(C)cc2)ccc1=O (centres undefined) | inactive
87 | COc1ccc(CN2C(=O)C(CC(=O)NCc3cccc4ccccc34)CC(C(=O)N3CCOCC3)=C2C)cc1 (centres undefined) | inactive
88 | CSc1ccc(S(=O)(=O)N2CCC(C(=O)NCCc3ccccc3)CC2)cc1 | inactive
89 | COc1ccc(CN2C(=O)C(CC(=O)NCCCCc3ccccc3)CC(C(=O)N3CCOCC3)=C2C)cc1 (centres undefined) | inactive
90 | CNC(=O)c1ccc(CN(C)C(=O)c2cc(C3CC3)nc3c2cnn3C(C)C)cc1 | inactive
91 | O=S1(=O)N=C(Oc2cccc(Br)c2)c2ccccc21 | inactive
92 | CN(C)S(=O)(=O)c1cccc(NC(=O)Cc2ccsc2)c1 | inactive
93 | O=C1OCC2=C1C(c1ccc(Cl)cc1)c1cc3c(cc1O2)OCO3 (centres undefined) | 23.1 µM (active)
94 | COc1cc(C2c3cc4c(cc3C(O)C3COC(=O)C23)OCO4)cc(OC)c1OC (centres undefined) | 4.11 µM (active) and 231 nM (active)
95 | CC(C)c1ccc(NC(=O)Cn2c3ncccc3c(=O)n2-c2ccccc2)cc1 | inactive
96 | COc1cc(C)c(CN2CCN(C(=O)CCC(=O)c3ccc(C)s3)CC2)cc1OC | inactive
97 | Cc1cn([C@H]2C[C@H](O)[C@@H](CNC(=O)[C@H](N)Cc3cccnc3)O2)c(=O)[nH]c1=O | inactive
98 | Cc1cc(C(=O)CCC(=O)NNC(=O)c2ccccc2O)c(C)s1 | inactive
99 | COC(=O)C1(C(=O)OC)C/C=C\CN(S(=O)(=O)c2ccccc2[N+](=O)[O-])CCC1 | inactive
